Bioassay records from PubChem BioAssay.
KB-V1 cytotox – qHTS assay for MDR1-selective chemotherapeutics: Primary screen using the drug-selected MDR subline cells KB-V1. KB-V1 MDR cells viability, CellTiter-Glo, 72 h. actives 3.4% (n = 400,000). Potency, µM (doses to about 46.1 µM), hits mostly cytotoxic; also: nearly all actives have a fitted effect of over 60% in size
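Cells of the MDR subline KB-V1 are plated, dosed with compound at multiple concentrations, and incubated 72 h at 37 degrees C; CellTiter-Glo is then added and luminescence read after 10 min.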
ATXN2 expr inh – Primary qHTS for Inhibitors of ATXN expression | HEK-293 ATXN2-luciferase reporter, luminescence, 24 h | Potency, µM (highest dose often 57 µM), most hits filed as inhibitors | actives 0.72% (n = 360,000) | AID 1745845, 2022; also: nearly all actives have a fitted effect of over 55% in size
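ATXN2-luciferase reporter cells (luciferase flanked by upstream and downstream ATXN2 gene portions) were treated 24 h at 37 °C with compounds at up to 57 uM. SteadyGlo luminescence gave expression; GF-AFC fluorescence gave viability.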
S2 tox – Viability Counterscreen for Primary qHTS for Inhibitors of ATXN expression; S2 cells (HEK-293 line with an ATXN2-luciferase reporter) viability, CellTiter-Fluor protease fluorescence, 24 h; Potency, µM (doses to about 56.7 µM), actives largely listed as cytotoxic; actives 0.49% (n = 400,000); also: nearly all actives have a fitted effect of over 40% in size
HT1080NT lethal – qHTS for induction of synthetic lethality in tumor cells producing 2HG: qHTS for the HT-1080-NT fibrosarcoma cell line; HT-1080-NT fibrosarcoma viability, CellTiter-Glo ATP luminescence, 48 h; Potency, µM (doses to about 46.1 µM), actives largely listed as cytotoxic; actives 1.6% (n = 360,000); AID 686970, 2013;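 also: NT is the 2HG producing partner of a matched IDH1 knockdown line; nearly all actives have a fitted effect of over 55% in size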
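Viability of the 2HG-overproducing fibrosarcoma line after 48 hours of compound exposure at 37 degrees C was determined by luminescence with CellTiter-Glo, and concentration-effect curves were then fitted and categorized.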
HT1080 IDH1KD tx – qHTS for induction of synthetic lethality in tumor cells producing 2HG: qHTS for the HT-1080-IDH1KD cell line; HT-1080 IDH1 knockdown viability, ATP luminescence, 48 h; Potency, µM (top dose mostly 46.1 µM), actives largely listed as cytotoxic; actives 2% (n = 360,000)
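Viability of IDH1-knockdown HT-1080 fibrosarcoma cells was assessed by CellTiter-Glo after 48 h at 37 °C with titrated compound; concentration-effect curves were classified by fit quality and response size.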
KB-3-1 cytotox – qHTS assay for MDR1-selective chemotherapeutics: Primary screen using the parental adenocarcinoma cell KB-3-1. Potency, µM (doses to about 46.1 µM), hits mostly cytotoxic. actives 1.4% (n = 400,000). KB-3-1 viability, CellTiter-Glo ATP luminescence, 72 h; also: nearly all actives have a fitted effect of over 60% in size
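Multi-concentration cytotoxicity screen in KB-3-1 cells grown in DMEM lacking phenol red with 10% FBS. After 72 h at 37 °C with compound, ATP-dependent luminescence was recorded.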
Of the large screens only hits and unclear results are named; the others gave an inactive call. Sampled rows, rich in hits. Any-hit rate of the full collection: about 6.2%. Calls follow the shape of the dose curve; as a rule, active = well fitted curve in the direction sought with a large enough effect; inconclusive = small, poorly fitted or top-dose-only effect, or another doubt; inactive = no such curve, though single readings can be large; an effect the other way counts as inactive or inconclusive.

Cc1ccc2c(c1)N(CC(=O)NC1CCCc3ccccc31)C(=O)CO2 (configuration not stated)	KB-V1 cytotox 16µM
Cc1ccc(-c2cc3nc(C)cc(NCc4ccco4)n3n2)cc1	KB-V1 cytotox 15µM, HT1080NT lethal inconclusive
Cc1ccccc1C(=O)N/N=C/c1ccc(Sc2ccccn2)o1	KB-V1 cytotox 21µM
O=C(NCc1ccccc1Cl)c1ccc(-n2cnc3cccnc32)cc1	KB-V1 cytotox inconclusive (no result: HT1080NT lethal, HT1080 IDH1KD tx)
CCOc1cc(-c2nc(-c3ccccc3)c(-c3cc([N+](=O)[O-])ccc3C)[nH]2)ccc1O	KB-V1 cytotox 18.4µM, S2 tox inconclusive
O=C(O)c1cc(NC(=O)c2ccc(Cl)c([N+](=O)[O-])c2)cc(C(=O)O)c1	none
Cc1ccc(S(=O)(=O)c2nnn3c2nc(NCCc2ccccc2)c2sccc23)cc1	KB-V1 cytotox inconclusive (no result: ATXN2 expr inh, S2 tox, HT1080NT lethal, HT1080 IDH1KD tx)
C#CCOCCOCCOCCNc1nc(N2CCN(C(=O)CCCCCCCCCCNC(=O)[C@H](CCCCN)n3cc(C[C@@H](C)CC)nn3)CC2)nc(N2CCN(C(=O)CCCCCCCCCCNC(=O)[C@@H]([C@H](C)O)n3cc(C)nn3)CC2)n1	KB-V1 cytotox 9.2µM, ATXN2 expr inh 10µM, S2 tox 10µM, HT1080NT lethal inconclusive, HT1080 IDH1KD tx inconclusive, KB-3-1 cytotox inconclusive
CCOc1ccc(-c2nc(CNC(=O)NC3CCCCC3)c(C)o2)cc1	none (no result: HT1080NT lethal, HT1080 IDH1KD tx)
CCC(C)n1c(SCC(=O)Nc2ccccc2C(F)(F)F)nc2ccsc2c1=O (configuration not stated)	KB-V1 cytotox 23µM
Cc1nc(SC2CC(=O)N(c3ccccc3)C2=O)nc2c1CCCC2 (configuration not stated)	KB-V1 cytotox inconclusive, HT1080NT lethal inconclusive, HT1080 IDH1KD tx 11µM
CCOc1ccccc1N(C)C(=O)c1sc2ncn(CC(=O)N3CCCCC3C)c(=O)c2c1C (configuration not stated)	none
CCn1nc([N+](=O)[O-])c(C(C#N)c2nc3cc(C(F)(F)F)ccc3s2)c(Cl)c1=O (configuration not stated)	KB-V1 cytotox inconclusive, ATXN2 expr inh inconclusive, HT1080NT lethal 0.63µM, HT1080 IDH1KD tx 0.32µM, KB-3-1 cytotox 15µM (no result: S2 tox)
CC(C)CCn1c(N)c(S(=O)(=O)c2cccs2)c2nc3ccccc3nc21	KB-V1 cytotox 21µM, ATXN2 expr inh 18µM, S2 tox inconclusive, HT1080NT lethal 22µM, HT1080 IDH1KD tx inconclusive
CN1CCN(c2ccc(CNC[C@H]3O[C@@H](n4cnc5c(=O)[nH]c(N)nc54)[C@H](O)[C@@H]3O)c(F)c2)CC1	none
Cc1cccc(/C=C2\Sc3ccc(C(=O)N4CCCCC4)cc3N(C)C2=O)c1	KB-V1 cytotox inconclusive, S2 tox inconclusive, HT1080NT lethal 18µM (no result: ATXN2 expr inh)
Cc1cc2cc(CN(Cc3ccco3)C(=S)NCC3CCCO3)c(=O)[nH]c2cc1C (configuration not stated)	KB-V1 cytotox 9.2µM
CCC1=NN(C(=O)C(=O)Nc2ccc(OC)cc2)C(O)(C(F)(F)F)C1 (configuration not stated)	HT1080NT lethal 8.9µM, HT1080 IDH1KD tx 5µM
CCC1=NN(C(=O)C(=O)NCCc2ccccc2)C(O)(C(F)(F)F)C1 (configuration not stated)	HT1080NT lethal inconclusive, HT1080 IDH1KD tx 18µM
CCOc1ccc(-c2cc(CCCC(=O)NCCc3ccc(OCC)c(OCC)c3)no2)cc1	none (no result: HT1080NT lethal, HT1080 IDH1KD tx)
CC(=O)c1ccc(N=Nc2ccc(C)cc2)cc1	none
Cc1cc(-c2ccccc2)nc(N/N=C/c2ccc(O)cc2)n1	KB-V1 cytotox inconclusive, HT1080NT lethal inconclusive, HT1080 IDH1KD tx inconclusive, KB-3-1 cytotox 20.6µM
CN(Cc1ccccc1)Cc1nc2c(c(=O)n(C)c(=O)n2C)n1CCCc1ccccc1	KB-V1 cytotox 16µM
Cc1cc(C)c(NC(=O)C(=O)NCC(c2cccnc2)N2CCN(c3ccccc3F)CC2)c(C)c1 (configuration not stated)	none (no result: ATXN2 expr inh, S2 tox, HT1080NT lethal, HT1080 IDH1KD tx)
COc1ccc(CCCC(=O)N/N=C/c2cccc(OC)c2O)cc1C	KB-V1 cytotox inconclusive, ATXN2 expr inh 13µM, HT1080NT lethal inconclusive, HT1080 IDH1KD tx inconclusive, KB-3-1 cytotox inconclusive
CCC(=O)c1ccc(OCC(=O)N(Cc2nnc(-c3ccccc3Cl)o2)C2CC2)cc1	KB-V1 cytotox inconclusive
CC(C)c1ccc(NC(=S)NC2CCCCCC2)cc1	HT1080 IDH1KD tx inconclusive
CCc1ccc2nc(SCC(=O)Nc3ccccc3N3CCOCC3)c(C#N)cc2c1	KB-V1 cytotox 5.8µM, KB-3-1 cytotox 5.17µM
CCCCCn1c(CN2CCN(C)CC2)nc2c1c(=O)n(C)c(=O)n2C	none
CCc1nc(SCC(=O)N2CC(=O)Nc3ccccc32)c2c(C)c(C)sc2n1	none
COc1cccc(C2=CC(c3ccc(N(C)C)cc3)n3nnnc3N2)c1 (configuration not stated)	KB-V1 cytotox 13µM, HT1080 IDH1KD tx inconclusive, KB-3-1 cytotox 18.4µM
COc1ccc(/C=C/C(=O)c2ccccc2O)cc1	none
CC/C(=N\NC(=O)Cc1ccc(Br)cc1)c1cccs1	none
COc1cc(OC)c(NC2=CC(=O)C(=O)c3ccccc32)cc1Cl	KB-V1 cytotox 4.1µM, S2 tox 18µM, HT1080NT lethal 21µM, HT1080 IDH1KD tx 8.2µM, KB-3-1 cytotox 4.6µM (no result: ATXN2 expr inh)
CC(C)(C)C(=O)Nc1sc(-c2ccccc2)cc1C(=O)O	KB-V1 cytotox inconclusive, HT1080NT lethal inconclusive, HT1080 IDH1KD tx inconclusive, KB-3-1 cytotox 6.5µM
COc1ccc(CNCC(O)(c2ccc(Cl)cc2)c2ccc(Cl)cc2)cc1OC	KB-V1 cytotox 7.31µM, ATXN2 expr inh inconclusive, S2 tox inconclusive, HT1080NT lethal inconclusive, HT1080 IDH1KD tx inconclusive
COc1ccc(/C=C/C(=O)N2CCC(C(N)=O)CC2)cc1S(=O)(=O)N1CCOCC1	none
COc1cccc2nc3c(C(=O)NCCN(C)C)cccc3cc12	KB-V1 cytotox 9.2µM, ATXN2 expr inh inconclusive, S2 tox inconclusive, HT1080NT lethal inconclusive, HT1080 IDH1KD tx 9.2µM, KB-3-1 cytotox inconclusive
O=c1c2ccccc2nc(/C=C/c2ccc([N+](=O)[O-])cc2)n1CCCO	KB-V1 cytotox 21µM, KB-3-1 cytotox inconclusive
